From the supplement of paper PMC6805474 come the findings set out here.

Assay [1] has as its system Schistosoma mansoni schistosomula (LE). The assay is described as follows: XTT viability relative to DMSO control; higher = more viable (less active). As to conditions: 72 h; 10 µM. The protocol: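 XTT/PMS was then added for a further 24 h (72 h total) and A450 was read. % viability = (sample - heat-killed control)/(DMSO control - heat-killed control) x 100, from duplicate wells in two independent experiments.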
On the technique in general: Tetrazolium dyes change colour on reduction, which living cells bring about.

For assay [2], the system named is Schistosoma mansoni schistosomula (NMRI). The experiment in a line: phenotypic severity score (0-4); higher = more antischistosomal effect, active = 2 or more. Conditions: 10 µM.
Assay [3] concerns Schistosoma mansoni schistosomula (Liberian). The experiment in a line: drug effect (1 - score/DMSO control score) (fraction); higher = more antischistosomal effect, active = 0.5 or more; extreme values may be limits of the assay. Conditions: 10 µM. In short, it runs like this: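 A plate was valid only if its 0.1% DMSO wells averaged a score of at least 2. Those wells ran beside duplicate wells in which 50 Liberian-strain Schistosoma mansoni schistosomula each, transformed mechanically from cercariae and pre-incubated at least 12 h, met 10 µM compound in Medium 199 with 5% FCS at 37 °C, 5% CO2. Scoring was visual at 10× at 24, 48 and 72 h, from 3 (normal) to 0 (dead) in quarter-point steps. Drug effect was derived from the mean test-well score against the mean DMSO-well score, with negatives set to zero.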

A value given as a limit tells only on which side of the number the result lay.
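Wherever phenotypic severity score (0-4) is given: visual microscopic scoring of shape, motility and density changes versus 0.5% DMSO solvent controls, one point per descriptor, degeneracy or death scored 4, mean of duplicate wells.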

Regarding `CN1CCC(NCc2cccc(-c3ccc(S(=O)(=O)NCc4ccccc4)cc3)c2)CC1`, in assay [1], the XTT viability came out at 19.2%. In addition, the values for the phenotypic severity score in assay [2] (24 h), in assay [2] (48 h) and in assay [2] (72 h) were 0 (inactive), 2 (active) and 4 (active), respectively. The drug effect in assay [3] (24 h) was 0.6 (active); in assay [3] (48 h), 0.784 (active); in assay [3] (72 h), 0.939 (active).
Regarding `COc1ccc(Cn2cnc3c(-c4ccco4)nc(Cl)nc32)cc1`, the XTT viability in assay [1] came out at 98.6%. Besides, the phenotypic severity score in assay [2] (24 h), in assay [2] (48 h) and in assay [2] (72 h) was 0 (inactive) each time. The figures for the drug effect in assay [3] (24 h), in assay [3] (48 h) and in assay [3] (72 h) were 0.105 (inactive), 0.0556 (inactive) and 0.125 (inactive), respectively.
For the compound `O=C(Nc1nnc(S)s1)c1cc(Br)ccc1Cl`, the XTT viability in assay [1] stood at 91.7%. Moreover, the phenotypic severity score in assay [2] (24 h), in assay [2] (48 h) and in assay [2] (72 h) was 0 (inactive) throughout. Moreover, the drug effect was 0.05 (inactive) in assay [3] (24 h), 0.027 (inactive) in assay [3] (48 h) and 0.0909 (inactive) in assay [3] (72 h).
Turning to `CC(=O)NCC1CN(c2ccc(-c3ccc(CNCc4cn[nH]n4)cc3)c(F)c2)C(=O)O1` (stereo not given), the XTT viability in assay [1] is 108%. Besides, the phenotypic severity score in assay [2] (24 h), in assay [2] (48 h) and in assay [2] (72 h) was 0 (inactive) throughout. Also, the drug effect in assay [3] (24 h) is 0.05 (inactive); in assay [3] (48 h), 0.0556 (inactive); in assay [3] (72 h) it was < 0 (inactive).
As for `CCc1nc2ccccc2n1CC(O)COc1cc(C)ccc1Cl` (stereo not given), the XTT viability in assay [1] is 106%. Also, the phenotypic severity score in assay [2] (24 h), in assay [2] (48 h) and in assay [2] (72 h) was 0 (inactive) in each case. The drug effect in assay [3] (24 h) is 0.0909 (inactive); in assay [3] (48 h), 0.25 (inactive); in assay [3] (72 h), 0.236 (inactive).
With `O=C(Nc1c(O)cccc1-c1nc2c(C(=O)O)cccc2o1)c1cc(-c2ccccc2)on1`, the XTT viability in assay [1] amounted to 80.2%. In addition, the phenotypic severity score in assay [2] (24 h), in assay [2] (48 h) and in assay [2] (72 h) was 0 (inactive) each time. Moreover, the drug effect was 0.05 (inactive) in assay [3] (24 h), 0.027 (inactive) in assay [3] (48 h) and 0.0303 (inactive) in assay [3] (72 h).
With `Cc1cc(C)cc(COc2ccc3c(C)c(CCC(=O)O)c(=O)oc3c2C)c1`, the XTT viability in assay [1] came to 79.3%. Also, the values for the phenotypic severity score in assay [2] (24 h), in assay [2] (48 h) and in assay [2] (72 h) were 1 (inactive), 1 (inactive) and 0 (inactive), respectively. In addition, the results for the drug effect in assay [3] (24 h), in assay [3] (48 h) and in assay [3] (72 h) were 0.136 (inactive), 0.2 (inactive) and 0.127 (inactive), respectively.
As for `COc1ccc(-c2onc(C(F)(F)F)c2-c2ccc(Cl)cc2)c(O)c1`, the XTT viability in assay [1] stood at 0.0885%. The phenotypic severity score in assay [2] (24 h), in assay [2] (48 h) and in assay [2] (72 h) was 0 (inactive) each time. The figures for the drug effect in assay [3] (24 h), in assay [3] (48 h) and in assay [3] (72 h) were 0.15 (inactive), 0.167 (inactive) and 0.188 (inactive), respectively.
Regarding `CCOc1ccc2cc(-c3nn(CC4CCN(C)CC4)c4ncnc(N)c34)ccc2c1`, the XTT viability in assay [1] was found to be 44.3%. Also, the phenotypic severity score in assay [2] (24 h), in assay [2] (48 h) and in assay [2] (72 h) was 0 (inactive) each time. In addition, the drug effect in assay [3] (24 h) is 0.1 (inactive); in assay [3] (48 h) it was 0.167 (inactive); in assay [3] (72 h) it was 0.389 (inactive).
Take `N#Cc1nc(-c2ccccc2)oc1S(=O)(=O)c1ccc(Cl)cc1`: the XTT viability in assay [1] is -7.61%. Also, the phenotypic severity score in assay [2] (24 h) is 0 (inactive); in assay [2] (48 h), 0 (inactive); in assay [2] (72 h) it was 1 (inactive). For the same compound, the drug effect in assay [3] (24 h), in assay [3] (48 h) and in assay [3] (72 h) was 1 (active) each time.
As to `CC(C)(CN)c1nc(-c2ccc(Cl)c(O)c2)c(-c2ccnc(N)n2)[nH]1`, the XTT viability in assay [1] came out at 156%. The phenotypic severity score in assay [2] (24 h), in assay [2] (48 h) and in assay [2] (72 h) was 0 (inactive) each time. The drug effect was 0.15 (inactive) in assay [3] (24 h), 0.167 (inactive) in assay [3] (48 h) and 0.312 (inactive) in assay [3] (72 h).
As for `COc1cccc2c(C)nc(N=C(N)N)nc12`, the XTT viability in assay [1] was 93.3%. Further, the phenotypic severity score in assay [2] (24 h), in assay [2] (48 h) and in assay [2] (72 h) was 0 (inactive) throughout. Besides, the drug effect in assay [3] (24 h) is 0.182 (inactive); in assay [3] (48 h) it was 0.2 (inactive); in assay [3] (72 h) it was 0.127 (inactive).
On to `Cc1ccc2nc(Cl)c(CNCc3cccs3)cc2c1`, for which the XTT viability in assay [1] is 83.2%. For the same compound, the phenotypic severity score in assay [2] (24 h), in assay [2] (48 h) and in assay [2] (72 h) was 0 (inactive) in each case. Besides, the values for the drug effect in assay [3] (24 h), in assay [3] (48 h) and in assay [3] (72 h) were 0.182 (inactive), 0.2 (inactive) and 0.0727 (inactive), respectively.
Consider `CC(C)N=c1cc2n(-c3ccc(Cl)cc3)c3ccccc3nc-2cc1Nc1ccc(Cl)cc1`, for which, in assay [1], the XTT viability stood at 16.6%. Also, the phenotypic severity score in assay [2] (24 h), in assay [2] (48 h) and in assay [2] (72 h) was 4 (active) in each case. The drug effect in assay [3] (24 h), in assay [3] (48 h) and in assay [3] (72 h) was 1 (active) each time.
With `CCC(NC(=O)c1ccccc1NC(=O)c1ccc(C)cc1)C(=O)OC` (stereo not given), the XTT viability in assay [1] turned out to be 82.9%. In addition, the phenotypic severity score was 0 (inactive) in assay [2] (24 h), 1 (inactive) in assay [2] (48 h) and 1 (inactive) in assay [2] (72 h). Also, the results for the drug effect in assay [3] (24 h), in assay [3] (48 h) and in assay [3] (72 h) were 0.2 (inactive), 0.167 (inactive) and 0.25 (inactive), respectively.
In the case of `CCCc1ccc(S(=O)(=O)Nc2ccc(CN3CCN(CC4CC4)CC3)cc2)cc1`, in assay [1], the XTT viability came to 108%. Also, the phenotypic severity score in assay [2] (24 h), in assay [2] (48 h) and in assay [2] (72 h) was 0 (inactive) each time. Besides, the drug effect in assay [3] (24 h) is 0.15 (inactive); in assay [3] (48 h), 0.167 (inactive); in assay [3] (72 h) it was 0.375 (inactive).
For `Cc1ccc2[nH]c(C3CCCNC3)c(-c3ccncc3)c2c1` (stereo not given), in assay [1], the XTT viability turned out to be 75.2%. In addition, the phenotypic severity score in assay [2] (24 h), in assay [2] (48 h) and in assay [2] (72 h) was 0 (inactive) in each case. The drug effect in assay [3] (24 h) is < 0 (inactive); in assay [3] (48 h), < 0 (inactive); in assay [3] (72 h) it was 0.111 (inactive).
As to `CCOC(=O)c1c(NC(=O)c2c(F)c(F)c(F)c(F)c2F)sc(C(N)=O)c1C`, the XTT viability in assay [1] was -3.42%. The phenotypic severity score in assay [2] (24 h), in assay [2] (48 h) and in assay [2] (72 h) was 4 (active) throughout. Besides, the drug effect in assay [3] (24 h), in assay [3] (48 h) and in assay [3] (72 h) was 1 (active) each time.
As for `CC[C@@H]([C@H](C)O)n1ncn(-c2ccc(N3CCN(c4ccc(OC[C@@H]5CO[C@@](Cn6cncn6)(c6ccc(F)cc6F)C5)cc4)CC3)cc2)c1=O`, the XTT viability in assay [1] is 88.8%. Besides, the phenotypic severity score in assay [2] (24 h) was 3 (active); in assay [2] (48 h), 4 (active); in assay [2] (72 h), 4 (active). Further, the drug effect in assay [3] (24 h) is 0.2 (inactive); in assay [3] (48 h) it was 0.243 (inactive); in assay [3] (72 h), 0.556 (active).
With `O=C(Nc1nnc(-c2ccc(Cl)s2)o1)c1ccc(Cl)s1`, in assay [1], the XTT viability is -3.4%. Also, the phenotypic severity score in assay [2] (24 h) is 2 (active); in assay [2] (48 h), 4 (active); in assay [2] (72 h) it was 4 (active). Besides, the drug effect in assay [3] (24 h), in assay [3] (48 h) and in assay [3] (72 h) was < 0 (inactive) each time.
